Among the data in PubChem BioAssay (NCATS) are Potency, activity change, negative = inhibition and outcome values, retold here.

Assay [1] is described as follows: Cytotoxicity counterscreen for inhibitors of SARS-CoV-2 cell entry (AID 1645845). Further: nearly all actives have a fitted effect of over 50% in size. The gist of the method:
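After a 15 min room-temperature ATPLite 1step step, luminescence reflected ATP remaining in HEK293-ACE2 cells exposed to compound for 1 h plus 48 h at 37 C, with percent activity set by cell and no-cell controls.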

The nature of assay [2]: Primary qHTS to identify inhibitors of SARS-CoV-2 cell entry (AID 1645846). Further: nearly all actives have a fitted effect of over 45% in size. Further: potency means the concentration at half of the fitted maximal effect. Conditions: activity change, negative = inhibition: at 57.1 µM (top of the series) unless noted. A digest of the protocol:
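Data are normalized to wells receiving SARS-CoV-2-S pseudoparticles and those given bald particles. Entry signal was luciferase luminescence in stable hACE2 Expi293F cells, 48 hr post-infection, after 1 hr compound pretreatment.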
A general note: qHTS replaces the single test concentration by a dilution series.

Values joined by “and” are separate entries in the source; they are usually repeats but may differ in a detail not shown here. Equal values may be shown once. Inconclusive results are not listed. Active and inactive are the calls of the source. The call rests on the fitted dose curve. Starred links: 1 amine or outer side, 2 acyl side, 3 side chain; linkers in the order of their positions; H or OH if unused. Positions of bridges follow the written chain, without caps; N, C: chain ends. Non-standard residues stand in square brackets, D forms with d. Residues, ends and D or L forms follow the SMILES beside them. ξ: configuration not given here. *: point of attachment. ΔAla(3-NHCONH2) = NC(=O)NC=C(N)C(=O)O; X1 = NC1=NCCC(C(N[*:1])C(=O)[*:2])N1; ξβ3hOrn = NCCCC(N)CC(=O)*; Dap = NC[CH](N)C(=O)O

Turning to `CCCN(CCC)CCc1cccc2c1CC(=O)N2`, the Potency entry in assay [1] and in assay [2] was “inactive” each time.
Consider `CC(=O)SC[C@@H](C)C(=O)N1CCC[C@H]1C(=O)N[C@@H](Cc1ccccc1)C(=O)O`, for which the Potency result in assay [1] was “inactive”. Moreover, in assay [2], the activity change, negative = inhibition was -7.21%.
`COc1cc2c(cc1OC)[C@@H]1CC(=O)[C@@H](CC(C)C)CN1CC2`: the Potency result in assay [1] and in assay [2] was “inactive” in each case.
With `CCOC(=O)Nc1ccc2c(c1)N(C(=O)CCN1CCOCC1)c1ccccc1S2`, the Potency result in assay [1] is “inactive”. Moreover, in assay [2], the activity change, negative = inhibition is -15.7%.
In the same order, the values of `COc1ccc2nc(S(=O)Cc3ncc(C)c(OC)c3C)[nH]c2c1` (stereo not given) are “inactive” and -4.15%.
Take `NC(=O)c1cn(Cc2c(F)cccc2F)nn1`: the Potency entry in assay [1] and in assay [2] was “inactive” each time.
On to `CC(COc1ccccc1)N(CCCl)Cc1ccccc1` (stereo not given), for which the Potency result in assay [1] was “inactive”. The activity change, negative = inhibition in assay [2] is -7.59%.
As to `CCCCCOC(=O)Nc1nc(=O)n([C@@H]2O[C@H](C)[C@@H](O)[C@H]2O)cc1F`, the Potency entry in assay [1] and in assay [2] was “inactive” in each case.
`COc1ccccc1Oc1c(NS(=O)(=O)c2ccc(C(C)(C)C)cc2)nc(-c2ncccn2)nc1OCCO`: in assay [1], the Potency result was “inactive”. For the same molecule, the activity change, negative = inhibition in assay [2] was -16.5%.
With `COc1ccccc1OCC(O)CN1CCN(CC(=O)Nc2c(C)cccc2C)CC1` (stereo not given), the Potency entry in assay [1] is “inactive”. Further, in assay [2], the activity change, negative = inhibition is 4.5% and -8.51%.
Turning to `CC1(C)NC(=O)N(c2ccc([N+](=O)[O-])c(C(F)(F)F)c2)C1=O`, in assay [1], the Potency result is “inactive”. Besides, the activity change, negative = inhibition in assay [2] is -23.9%.
As for `C[C@@H](c1ncncc1F)C(O)(Cn1cncn1)c1ccc(F)cc1F` (stereo not given in full), the Potency entry in assay [1] is “inactive”. In assay [2], the activity change, negative = inhibition is -1.38%.
Regarding `NCCCC(N)CC(=O)NCC1NC(=O)C(CO)NC(=O)C(N)CNC(=O)C(C2CCN=C(N)N2)NC(=O)C(=CNC(N)=O)NC1=O` (stereo not drawn) (H-[Dap]S[Dap](ξβ3hOrn)[ΔAla(3-NHCONH2)][X1]; lactam 1-C; configuration not given here), in assay [1], the outcome is “inactive [at 0.702 µM]”. The activity change, negative = inhibition in assay [2] was determined as 3.17% [at 0.702 µM].
With `CN(N=O)C(=O)N[C@@H]1[C@@H](O)[C@H](O)[C@@H](CO)O[C@@H]1O`, the Potency entry in assay [1] was “inactive”. Further, the activity change, negative = inhibition in assay [2] is -3.87% and -2.3%.
For the molecule `NS(=O)(=O)c1cc2c(cc1Cl)NC=NS2(=O)=O`, the Potency entry in assay [1] and in assay [2] was “inactive” each time.
For `C[C@@H]1C[C@H]2[C@@H]3CCC4=CC(=O)C=C[C@]4(C)[C@@]3(F)[C@@H](O)C[C@]2(C)[C@@]1(O)C(=O)CO`, the Potency result in assay [1] and in assay [2] was “inactive” throughout.
`CN(C)CCC=C1c2ccccc2C=Cc2ccccc21`: the Potency result in assay [1] was “inactive”. In addition, the Potency in assay [2] was 14.1 µM (active).
With `CCC(C)n1ncn(-c2ccc(N3CCN(c4ccc(OC[C@H]5CO[C@](Cn6cncn6)(c6ccc(Cl)cc6Cl)O5)cc4)CC3)cc2)c1=O` (stereo not given in full), in assay [1], the Potency result was “inactive”. Moreover, in assay [2], the activity change, negative = inhibition is -4.73% [at 27.1 µM].
Consider `Cc1cn([C@H]2C=C[C@@H](CO)O2)c(=O)[nH]c1=O`, for which the Potency entry in assay [1] was “inactive”. The activity change, negative = inhibition in assay [2] was -21.1%.
In the same order, the values of `COC(=O)[C@H]1[C@H]2C[C@@H]3c4[nH]c5cc(OC)ccc5c4CCN3C[C@H]2C[C@@H](OC(=O)c2cc(OC)c(OC)c(OC)c2)[C@@H]1OC` are “inactive” and -18.9%.
